Measurements from PubChem BioAssay (NCI).
The panel holds about 83,000 compounds, 20% with a hit somewhere; the sample as a whole holds those more often.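 Cell lines were cultured in 96-well plates, exposed to a single compound concentration, and assessed for percent growth 48 hours later.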 Activity calls are given as the source filed them.

What follows are compounds tested on ACHN renal (assay: NCI-60 one-dose screen, 48 h (100 = growth as untreated, 0 = no growth, -100 = all killed)). Settings: 10 µM unless noted.
Experimental: Growth inhibition of the ACHN human tumor cell line is measured as a screen for anti-cancer activity. Cells are grown in 96 well plates and exposed to the test compound for 48 hours. Compounds are tested at a single concentration, which is 10^-5 M for most compounds. The reported endpoint is percent growth (GI% or GIPRCNT), where numbers from 0 - 100% represent growth inhibition, and numbers from -100% - 0 represent cell death. For example, a value of 40 represents 60% growth inhibition. A value of 0 means no net growth occurred over the course of the experiment. A value of -40 indicates 40% of cells at the beginning of the experiment died by the end of the experiment. A value of -100 means all cells are dead at the end of the experiment.
NCI-60 Human Tumor Cell Lines Screen was performed using the standard one-dose NCI protocol, which is described in more detail at https://dtp.cancer.gov/discovery_development/nci-60/default.htm.
Compounds with GIPRCNT values below 10 were considered active. Activity score was based on GIPRCNT using the following formula: […]
Score is 0 for GIPRCNT values of 100 or above, 50 for GIPRCNT values of 0, and 100 for GIPRCNT values of -100.

Row | SMILES | growth
1 | CCCCN1CCCC[C@@H]1C(=O)N[C@H](C(=O)N(C)[C@H](CCc1nc(C(=O)N[C@@H](Cc2ccccc2)C[C@H](C)C(=O)OC)cs1)C(C)C)[C@@H](C)CC | 52.2% (inactive)
2 | CN(C)C(=O)Oc1ccc(Br)cc1 | 109% (inactive)
3 | Cc1c(NS(=O)(=O)c2ccccc2)ccc([N+](=O)[O-])c1Cl | 69.7% (inactive)
4 | Oc1c(O)c(Cl)c(Cl)c(Cl)c1Cl | 32.2% (inactive)
5 | CN(C)C(=O)Oc1ccccc1 | 101% (inactive)
6 | CN(C)C1C(=O)C(C(N)=O)=C(O)C2(O)C(=O)C3=C(O)c4c(O)cccc4C(C)(O)C3CC12.[Cl][Sb]([Cl])[Cl] (stereo not given) | 59% (inactive)
7 | O=NN1CCCc2cccc(O)c21 | 17.2% (inactive)
8 | OCc1ccc2c(c1)OCO2 | 104% (inactive)
9 | COc1cc2c(c(OC)c1OC)-c1ccc([O-])c(=O)cc1[C@@H](NC(C)=O)CC2.COc1cc2c(c(OC)c1OC)-c1ccc([O-])c(=O)cc1[C@@H](NC(C)=O)CC2.[Cu+2] | 53.6% (inactive)
10 | CCn1nccc1NC(=O)C(=O)c1cn(Cc2ccc(F)cc2)c2cccc(OC)c12 | 85.3% (inactive)
11 | O=[N+]([O-])c1cnc[nH]1 | 118% (inactive)
12 | COc1cccc2c1c(C(=O)C(=O)Nc1ccn[nH]1)cn2Cc1ccc(F)cc1 | 101% (inactive)
13 | CC(C)[C@]12O[C@H]1[C@@H]1O[C@]13[C@]1(O[C@H]1C[C@H]1c4c(C(=O)c5ccccc5)oc(OC(=O)c5ccccc5)c4CC[C@@]13C)[C@@H]2O | 10.6% (inactive)
14 | COc1ccc2nc(NC(=O)COc3cc(/C=C\c4cc(OC)c(OC)c(OC)c4)ccc3OC)sc2c1 | 42.8% (inactive)
15 | CCCCOc1ccc(C(N)Cc2ccccc2)cc1 (stereo not given) | 90.5% (inactive)
16 | O=C(N/N=C\c1ccc(N(CCCl)CCCl)cc1Cl)c1cccnc1 | 98.5% (inactive)
17 | CC(=O)O[C@@H]1CC[C@]2(C)[C@H]3CC[C@]4(C)C(=O)CC[C@H]4[C@@H]3C[C@@H]3SC(N)=N[C@@]32C1 | 93.7% (inactive)
18 | CC1CCCC(C[N+](C)(C)C)C1=O (stereo not given) | 97.5% (inactive)
19 | COC(=O)[C@@H](C)C[C@H](Cc1ccccc1)NC(=O)c1csc([C@@H](C[C@H](C(C)C)N(C)C(=O)[C@H](C)NC(=O)[C@H]2CCCCN2C)OC(C)=O)n1 | 48.2% (inactive)
20 | C/C(=C\c1cc(C(F)(F)F)nn1CCNC(=O)OC(C)(C)C)[C@@H]1C[C@@H]2O[C@]2(C)CCC[C@H](C)[C@H](O)[C@@H](C)C(=O)C(C)(C)[C@@H](O)CC(=O)O1 | 74.6% (inactive)

Row | SMILES | growth
21 | C1CCC([PH+](C2CCCCC2)C2CCCCC2[PH+](C2CCCCC2)C2CCCCC2)CC1.O=C(C1[CH-]CCCC1)C1CCCC[N-]1.[Au] (stereo not given) | -74.6% (active)
22 | ClCCN(CCCl)Cc1ccc(Nc2ccnc3cc(Cl)ccc23)cc1 | 5.15% (active)
23 | Cc1ccc(S(=O)(=O)C(Cl)(Cl)Cl)cc1 | 105% (inactive)
24 | COC(=O)[C@]12CCC(C)(C)C[C@H]1[C@H]1C(=O)C[C@@H]3[C@@]4(C)C[C@@]5(CC(C)(C)[C@@H]4CC[C@@]3(C)[C@]1(C)CC2)OO[C@@](C)(C(F)(F)F)O5 | 93.6% (inactive)
25 | CC[C@H](C)[C@H](NC(=O)NC(C)(C)C)C(=O)N(C)[C@H](C[C@@H](OC(C)=O)c1nc(C(=O)N[C@@H](Cc2ccccc2)C[C@H](C)C(=O)OC)cs1)C(C)C | 22.7% (inactive)
26 | CC12CCC3C(C=CC4=C(N)C(=O)CCC43C)C1CCC2=O (stereo not given) | 88.2% (inactive)
27 | CC(C)(N)Cc1ccccc1 | 106% (inactive)
28 | CCOC(=O)CCN(C)C1=Nc2ccc(Cl)cc2C(c2ccccc2)=[N+]([O-])C1 | 110% (inactive)
29 | COc1ccc(/C=C\c2cc(OC)c(OC)c(OC)c2)c(NS(=O)(=O)c2ccc(F)cc2)c1O | 24.4% (inactive)
30 | COc1ccc(C(=O)c2cc(OC)c(OC)c(OC)c2)cc1OC(C)=O | 36.7% (inactive)
31 | COc1ccc(O)c(CNC(=O)CN2CCCC2=O)c1 | 99.7% (inactive)
32 | CC1=C(O)[C@@](C)(CCCCC[C@H](C)CCCCc2ccc(O)cc2)OOC1=O | 97.5% (inactive)
33 | COC(=O)[C@@H](C)C[C@H](Cc1ccccc1)NC(=O)c1csc([C@@H](C[C@H](C(C)C)N(C)C(=O)[C@@H](NC(=O)[C@H]2CCCCN2C)C(C)C)OC(C)=O)n1 | 12.6% (inactive)
34 | CC[C@H](C)[C@H](NC(=O)[C@H]1CCCCN1C)C(=O)N(C)[C@H](CCc1nc(C(=O)N[C@@H](Cc2ccccc2)C[C@H](C)C(=O)OC)cs1)C(C)C | 29.3% (inactive)
35 | c1ccc(CSC(c2ccccc2)c2ccccc2)cc1 | 103% (inactive)
36 | O=C1C(N2CC2)=C(N2CC2)C(=O)C(N2CC2)=C1N1CC1 | -45.9% (active)
37 | [Cl][Hg][n]1c(-c2ccco2)nc2ccccc21 | 96.6% (inactive)
38 | CCC[CH2][Sn]([CH2]CCC)([CH2]CCC)[O]c1ccc(Cl)cc1Cl | -69.5% (active)
39 | CC[C@H](C)[C@H](NC(=O)[C@H]1CCCCN1C)C(=O)N(C)[C@H](CC(=O)c1nc(C(=O)N[C@@H](Cc2ccccc2)C[C@H](C)C(=O)O)cs1)C(C)C | 109% (inactive)
40 | C[C@]12CCc3sc(-c4ccccc4O)nc3C1=CC[C@@H]1[C@@H]2CC[C@]2(C)C(=O)CC[C@@H]12 | 98.8% (inactive)
